Data from PubChem BioAssay (Tox21).
Results filed as inconclusive are left out. Calls of active or inactive are those of the source. Unless noted, calls come from the whole dose curve.

Key:
[1] = Nuclear factor erythroid 2-related factor 2/antioxidant responsive element (Nrf2/ARE) small molecule agonists: qHTS cell viability counter screen in human keratinocytes (AID 1919968; active = well fitted curve in the direction sought with a large enough effect in the repeat runs; an effect the other way counts as inactive or inconclusive; note: nearly all actives have a fitted effect of over 55% in size; note: potency is the fitted concentration of half-maximal effect)
Method in brief: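 After a 5 h attachment period, ARE-reporter keratinocytes were dosed with compounds in DMSO and then cultured 23 h at 37 C. Cell viability came from CellTiter-Fluor signal read after a further 1 h.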

[2] = Nuclear factor erythroid 2-related factor 2/antioxidant responsive element (Nrf2/ARE) small molecule agonists: luciferase reporter gene qHTS assay in human keratinocytes (AID 1919969); note: nearly all actives have a fitted effect of over 35% in size; note: potency is the fitted concentration of half-maximal effect
[3] = target: Gonadotropin-releasing hormone receptor (Homo sapiens) (UniProt P30968); assay: Human gonadotropin-releasing hormone receptor (GnRHR) small molecule agonists, calcium flux assay in GnRHR-HEK293 cells (AID 1920063); note: nearly all actives have a fitted effect of over 35% in size
Method in brief: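 We seeded human GnRHR-expressing HEK293 cells for 18 hours, loaded them with calcium dye for an hour at 37 C, added test compounds, and recorded fluorescence intensity kinetically for three minutes.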

[4] = target: KiSS-1 receptor (Homo sapiens) (UniProt Q969F8); assay: Human kisspeptin (KISS1R) small molecule agonists, calcium flux assay in KISS1R-HEK293 cells (AID 1920064; active = well fitted curve in the direction sought with a large enough effect in the repeat runs; an effect the other way counts as inactive or inconclusive)
Method in brief: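 Kinetic calcium assay, 1 s sampling over 3 min at Ex/Em 480/540, in HEK293 cells engineered with human KISS1R; compounds delivered in DMSO after 1 h dye loading.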

[5] = G protein-coupled receptor (GPCR) small molecule agonists, calcium flux assay: HEK293 wild type cell line counter screen (AID 1920065)
Method in brief: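 Calcium-sensitive dye, loaded 1 h at 37 C into cells cultured 18 h, reports compound-evoked calcium release as fluorescence (Ex/Em 480/540), measured over 3 min. Agonist mode; 15-point titrations, triplicate.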

[6] = p53 small molecule agonists, cell-based qHTS assay with human liver microsomes (AID 1963577)
Method in brief: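 p53RE-bla cells, 4,000/well, compound added after 5 h, with human liver microsomes 0.5 mg/mL and NADPH 0.5 mg/mL final; 16 h at 37 C, then LiveBLAzer 2 h RT, fluorescence.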

[7] = p53 small molecule agonists, cell-based qHTS assay with rat liver microsomes (AID 1963578)
Method in brief: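 p53RE-bla cells, 4,000/well, pre-incubated 5 h, then given compounds plus rat liver microsomes (0.5 mg/mL final) and NADPH (0.5 mg/mL final). Incubation 16 h at 37 C; beta-lactamase reporter read by LiveBLAzer fluorescence after 2 h at room temperature.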

[8] = p53 small molecule agonists, cell-based qHTS assay with rat liver microsomes: qHTS cell viability counter screen (AID 1963580); note: nearly all actives have a fitted effect of over 45% in size
Method in brief: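 p53RE-bla HCT-116 cells were exposed 16 h at 37 C to compounds with rat liver microsomes (0.5 mg/mL) and NADPH (0.5 mg/mL). Viability was measured in the same wells as ATP content by CellTiter-Glo luminescence.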

[9] = p53 small molecule agonists, cell-based qHTS assay: qHTS cell viability counter screen (AID 1963581); note: nearly all actives have a fitted effect of over 45% in size
Method in brief: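 Following 5 h attachment, HCT-116 p53RE-bla cells took up compound for 16 h at 37 C; the reporter was read with B/G FRET substrate (2 h RT), and viability then via CellTiter-Glo ATP luminescence.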

[10] = target: 5-hydroxytryptamine receptor 2A (Homo sapiens) (UniProt P28223); assay: 5-hydroxytryptamine receptor 2A (HTR2A) small molecule agonists, cell-based qHTS assay (AID 1963587); note: nearly all actives have a fitted effect of over 30% in size
Method in brief: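 CHO cells stably expressing human HTR2A, plated 18 h, loaded with calcium dye 1 h at 37 C. Agonist mode: compounds added and intracellular calcium fluorescence recorded kinetically for 2 min at 1 sec intervals.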

[11] = target: Muscarinic acetylcholine receptor M1 (Homo sapiens) (UniProt P11229); assay: Cholinergic receptor muscarinic 1 (CHRM1) small molecule antagonists, cell-based qHTS assay (AID 1963588); note: nearly all actives have a fitted effect of over 40% in size; note: potency is the fitted concentration of half-maximal effect
Method in brief: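 CHRM1-CHO calcium-flux assay, antagonist mode. Cells were seeded 18 h, dye-loaded 1 h at 37 C and given compound for 5 min at RT, then acetylcholine was added at 50nM. FDSS fluorescence was read 3 min; 15 concentrations, three runs.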

[12] = target: Muscarinic acetylcholine receptor M1 (Homo sapiens) (UniProt P11229); assay: Cholinergic receptor muscarinic 1 (CHRM1) small molecule agonists, cell-based qHTS assay (AID 1963589); note: nearly all actives have a fitted effect of over 35% in size
Method in brief: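 Measures agonist-induced intracellular calcium rise. Stable human CHRM1 CHO line, 1 h dye load at 37 C, compounds from DMSO, kinetic fluorescence read.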

[13] = cAMP Responsive Elements (CRE) small molecule antagonists, cell-based qHTS assay (AID 1963591; active = well fitted inhibition curve with a large enough effect in the signal ratio in the repeat runs, not every such curve was filed as active; the % refers to the signal ratio)
Method in brief: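 HEK293T cells carrying a CRE-driven beta-lactamase reporter receive compound and NKH477 (0.25 uM final) for 3 h. Fluorescence from LiveBLAzer B/G FRET substrate is read after 2 h at room temperature.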

[14] = target: Beta-2 adrenergic receptor (Homo sapiens) (UniProt P07550); assay: Adrenergic beta2 receptor (ADRB2) small molecule antagonists, cell-based qHTS assay (AID 1963592); note: series mostly up to about 92 µM; nearly all actives have a fitted effect of over 50% in size
Method in brief: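 Cells (CHO, stable ADRB2 overexpression) incubated 18-20hr at 37C; compounds added from DMSO; agonist mix (1nM isoproterenol, 100uM IBMX, 25uM Ro-20-1724) added; 0.5hr RT; d2-cAMP and anti-cAMP-cryptate added; 1hr RT; 665/615 nm read.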

[15] = target: D(2) dopamine receptor (Homo sapiens) (UniProt P14416); assay: Dopamine D2 receptor (DRD2) small molecule antagonists, cell-based qHTS assay (AID 1963595; active = well fitted inhibition curve with a large enough effect in the signal ratio in the repeat runs, with a control signal flat; the % refers to the signal ratio)
Method in brief: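 Human DRD2 antagonist qHTS measuring cAMP by HTRF. The cells are exposed to compound for 10 min, then to NKH477 (200 nM) and quinpirole (12 nM) for 30 min at RT, with Ro20-1724 (0.1 mM) present throughout.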

[16] = target: 5-hydroxytryptamine receptor 2A (Homo sapiens) (UniProt P28223); assay: 5-hydroxytryptamine receptor 2A (HTR2A) small molecule antagonists, cell-based qHTS assay (AID 1963586); note: nearly all actives have a fitted effect of over 45% in size; note: potency is the fitted concentration of half-maximal effect
Method in brief: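 Antagonist-mode intracellular calcium assay: DOI (4 nM) added after 5 min compound pre-incubation at room temperature to dye-loaded HTR2A-CHO cells. Fluorescence followed for 3 min, sampled every second.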

[17] = cAMP Responsive Elements (CRE) small molecule agonists, cell-based qHTS assay (AID 1963590)
Method in brief: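 A CRE-responsive beta-lactamase reporter in HEK 293T cells was used. Treatment ran 3 h at 37 C; detection used LiveBLAzer B/G FRET substrate for 2 h at room temperature.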

[18] = target: Beta-2 adrenergic receptor (Homo sapiens) (UniProt P07550); assay: Adrenergic beta2 receptor (ADRB2) small molecule agonists, cell-based qHTS assay (AID 1963593);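 note: CHO cells stably overexpressing human ADRB2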
Method in brief: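 CHO cells stably over-expressing ADRB2 were plated overnight at 37C, then dosed with compounds plus a stimulation mix containing 100uM IBMX and 25uM Ro-20-1724 for 0.5hr at room temperature. cAMP was measured by HTRF competition, 1hr.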

[19] = target: D(2) dopamine receptor (Homo sapiens) (UniProt P14416); assay: Dopamine D2 receptor (DRD2) small molecule agonists, cell-based qHTS assay (AID 1963594); note: nearly all actives have a fitted effect of over 35% in size
Method in brief: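 HEK293 cells stably expressing human DRD2, pre-treated with PDE inhibitor Ro20-1724 (0.1 mM final) and compound 10 min at room temperature, then stimulated with NKH477 (200nM […]) for 30 min. cAMP read by HTRF (665/620 nm).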

[20] = p53 small molecule agonists, cell-based qHTS assay (AID 1963582; active = well fitted activation curve with a large enough effect in the signal ratio in the repeat runs, not every such curve was filed as active; the % refers to the signal ratio)
Method in brief: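 In this cell-based concentration-response screen, a p53 response element drives beta-lactamase; cells received DMSO-borne compounds after 5 h culture and were incubated a further 16 h before FRET substrate development.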

Measured: Potency

Chain of Gonadotropin-releasing hormone receptor (Homo sapiens) (P30968 whole entry, looked up): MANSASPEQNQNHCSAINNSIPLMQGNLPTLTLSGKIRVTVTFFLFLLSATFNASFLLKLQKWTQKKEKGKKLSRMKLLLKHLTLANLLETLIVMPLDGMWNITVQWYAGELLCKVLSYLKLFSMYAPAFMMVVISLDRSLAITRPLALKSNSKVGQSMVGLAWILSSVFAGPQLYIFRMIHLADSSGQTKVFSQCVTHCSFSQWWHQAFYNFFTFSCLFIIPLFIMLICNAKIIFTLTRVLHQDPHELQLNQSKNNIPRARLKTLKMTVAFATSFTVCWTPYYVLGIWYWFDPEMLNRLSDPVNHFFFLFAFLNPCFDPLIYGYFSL
Chain of KiSS-1 receptor (Homo sapiens) (Q969F8 whole entry, looked up): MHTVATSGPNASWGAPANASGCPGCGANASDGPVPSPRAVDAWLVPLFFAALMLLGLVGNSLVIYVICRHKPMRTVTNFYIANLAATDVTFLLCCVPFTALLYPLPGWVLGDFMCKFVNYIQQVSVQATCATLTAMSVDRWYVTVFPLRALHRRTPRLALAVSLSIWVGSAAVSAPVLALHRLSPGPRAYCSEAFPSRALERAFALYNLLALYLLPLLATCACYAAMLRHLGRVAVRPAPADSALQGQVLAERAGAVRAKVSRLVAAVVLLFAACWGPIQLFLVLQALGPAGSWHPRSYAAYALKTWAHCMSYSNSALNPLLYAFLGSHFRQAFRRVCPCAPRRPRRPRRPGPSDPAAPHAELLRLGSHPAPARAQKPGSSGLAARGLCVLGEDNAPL
Chain of Beta-2 adrenergic receptor (Homo sapiens) (P07550 whole entry, looked up): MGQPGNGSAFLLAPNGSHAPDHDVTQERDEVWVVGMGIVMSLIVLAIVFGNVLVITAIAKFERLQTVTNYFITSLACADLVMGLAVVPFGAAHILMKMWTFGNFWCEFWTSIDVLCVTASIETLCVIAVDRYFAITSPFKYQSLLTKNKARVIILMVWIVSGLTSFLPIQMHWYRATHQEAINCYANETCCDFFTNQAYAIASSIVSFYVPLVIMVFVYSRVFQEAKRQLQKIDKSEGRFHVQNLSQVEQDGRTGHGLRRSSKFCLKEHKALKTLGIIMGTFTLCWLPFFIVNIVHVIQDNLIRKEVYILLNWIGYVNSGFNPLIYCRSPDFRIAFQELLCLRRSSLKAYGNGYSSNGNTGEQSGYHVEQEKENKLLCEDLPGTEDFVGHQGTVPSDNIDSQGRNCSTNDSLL
Chain of Muscarinic acetylcholine receptor M1 (Homo sapiens) (P11229 whole entry, looked up): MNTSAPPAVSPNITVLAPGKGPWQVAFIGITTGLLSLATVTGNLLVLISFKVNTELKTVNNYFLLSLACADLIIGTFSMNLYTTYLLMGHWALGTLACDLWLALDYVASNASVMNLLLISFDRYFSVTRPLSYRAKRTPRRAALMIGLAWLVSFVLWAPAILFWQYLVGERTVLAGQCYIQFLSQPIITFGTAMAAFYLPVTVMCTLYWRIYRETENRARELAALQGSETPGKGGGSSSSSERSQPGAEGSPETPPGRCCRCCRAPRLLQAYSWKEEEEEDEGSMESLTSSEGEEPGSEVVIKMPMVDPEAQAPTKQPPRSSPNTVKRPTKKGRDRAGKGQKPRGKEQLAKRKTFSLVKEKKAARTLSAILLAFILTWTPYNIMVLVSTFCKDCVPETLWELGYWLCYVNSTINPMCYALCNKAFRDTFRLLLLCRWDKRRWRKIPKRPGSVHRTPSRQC
Chain of D(2) dopamine receptor (Homo sapiens) (P14416 whole entry, looked up): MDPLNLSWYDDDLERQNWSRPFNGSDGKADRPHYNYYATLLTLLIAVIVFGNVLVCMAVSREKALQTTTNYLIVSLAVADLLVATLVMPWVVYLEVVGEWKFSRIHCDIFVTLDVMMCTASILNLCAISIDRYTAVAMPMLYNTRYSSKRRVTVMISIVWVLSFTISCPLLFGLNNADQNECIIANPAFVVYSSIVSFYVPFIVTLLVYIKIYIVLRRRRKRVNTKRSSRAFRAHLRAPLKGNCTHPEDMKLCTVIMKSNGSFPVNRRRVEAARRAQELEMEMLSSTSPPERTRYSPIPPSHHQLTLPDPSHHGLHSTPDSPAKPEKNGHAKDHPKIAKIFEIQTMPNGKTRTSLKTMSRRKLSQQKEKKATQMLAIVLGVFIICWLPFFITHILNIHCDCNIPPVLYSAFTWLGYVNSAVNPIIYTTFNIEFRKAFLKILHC
Chain of 5-hydroxytryptamine receptor 2A (Homo sapiens) (P28223 whole entry, looked up): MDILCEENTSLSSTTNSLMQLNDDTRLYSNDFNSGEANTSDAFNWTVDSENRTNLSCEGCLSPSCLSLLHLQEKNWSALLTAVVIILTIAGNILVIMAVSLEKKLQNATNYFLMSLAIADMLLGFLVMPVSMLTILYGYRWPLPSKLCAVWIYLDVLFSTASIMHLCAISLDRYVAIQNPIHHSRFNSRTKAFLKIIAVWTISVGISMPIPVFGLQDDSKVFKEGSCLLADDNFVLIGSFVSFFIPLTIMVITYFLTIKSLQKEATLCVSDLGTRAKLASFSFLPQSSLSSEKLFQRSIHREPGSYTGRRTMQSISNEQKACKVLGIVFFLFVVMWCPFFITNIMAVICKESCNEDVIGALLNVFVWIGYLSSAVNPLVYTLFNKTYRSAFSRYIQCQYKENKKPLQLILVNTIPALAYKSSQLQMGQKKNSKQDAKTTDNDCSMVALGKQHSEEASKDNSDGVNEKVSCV

Cc1ccc(-n2[nH]c(C)c(N=Nc3cccc(-c4cccc(C(=O)O)c4)c3O)c2=O)cc1C
active: [1] 26.6 µM
not listed: [16] | [17] | [18] | [19] | [20]
inactive: all other assays above

O=Cc1cccc(Br)c1
not listed: [20]
inactive: all other assays above

CCCN1C[C@H](CSC)C[C@@H]2c3cccc4[nH]cc(c34)C[C@H]21
inactive: [1] | [2] | [3] | [4] | [5] | [6] | [7] | [8] | [9] | [20] | [15]

CC1(C)CC(N)CC(C)(C)N1
not listed: [18] | [20]
inactive: all other assays above

OCCNCc1ccccc1
active: [2] 68.6 µM
not listed: [10] | [12] | [16] | [20]
inactive: all other assays above

COc1cc2c(cc1OC)-c1cc3ccc(OC)c(OC)c3c[n+]1CC2
not listed: [14] | [15] | [16] | [17] | [18] | [19]
inactive: all other assays above

O=C(O)CCNC(=O)c1ccc(N=Nc2ccc(O)c(C(=O)O)c2)cc1
not listed: [10] | [11] | [12] | [16] | [18]
inactive: all other assays above

O=C(NCCCN1CCOCC1)c1ccc(Cl)cc1
not listed: [18] | [20]
inactive: all other assays above

CN1[C@@H]2CC[C@H]1CC(OC(=O)C(O)c1ccccc1)C2 (stereo partly specified)
not listed: [10] | [11] | [12] | [14] | [16]
inactive: all other assays above

Cc1cn[nH]c1
not listed: [10] | [11] | [12] | [16]
inactive: all other assays above

CC(=O)N(CC(O)CN(C(C)=O)c1c(I)c(C(=O)NCC(O)CO)c(I)c(C(=O)NCC(O)CO)c1I)c1c(I)c(C(=O)NCC(O)CO)c(I)c(C(=O)NCC(O)CO)c1I (stereo unspecified)
not listed: [11] | [16]
inactive: all other assays above

CNC(=O)c1cc(Oc2ccc(NC(=O)Nc3ccc(Cl)c(C(F)(F)F)c3)cc2)ccn1
active: [1] 26.6 µM
not listed: [13] | [16] | [17] | [18] | [20]
inactive: all other assays above

O=C(O)Cc1ccccc1Oc1ccc(Cl)cc1Cl
not listed: [12] | [16] | [17] | [20]
inactive: all other assays above

C/C=C\C/C=C/CCCCCCCCOC(C)=O
active: [2] 68.6 µM
not listed: [13] | [14] | [17] | [20]
inactive: all other assays above

CC[C@@]1(O)C(=O)OCc2c1cc1n(c2=O)Cc2c-1nc1ccccc1c2/C=N/OC(C)(C)C
active: [16] 5.79 µM | [11] 20.5 µM
not listed: [13] | [17] | [18] | [19] | [20]
inactive: all other assays above

Cc1cc(C(C)(C)C)c(O)c(C)c1CC1=NCCN1
not listed: [10] | [11] | [12] | [16] | [17]
inactive: all other assays above

O=C(O)Cc1csc(-c2ccc(Cl)cc2)n1
not listed: [13] | [14] | [17] | [18] | [19] | [20]
inactive: all other assays above
